Results published in PubChem BioAssay (EPA / NIEHS).
Several values for one entry are separate records, joined by “and”; a condition that tells them apart may be missing. Equal values may be shown once. The source holds several records for some structures; these can differ, active in one and inactive in another. Activity calls are given as the source filed them. How the source made its calls: active means hit-call score of the fitted dose curve at least 0.9, where 1 is the maximum; inactive means score below 0.9.

How the values were obtained:
[1] = ATG_AP_1_CIS: Attagene CIS-FACTORIAL HepG2 Assay for human Activator Protein 1 (AP-1) (AID 2282931); conditions: HepG2 Attagene cis-factorial AP-1 reporter mRNA; actives raise or lower the signal
Method in brief: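 Readout is reporter transcript level from endogenous transcription factor activity, quantified by RT-PCR with fluorescent primer extension and capillary electrophoresis. Transiently transfected HepG2 cells, 24 h exposure. Curves fitted both directions versus DMSO.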

[2] = ATG_BRE_CIS: Attagene CIS-FACTORIAL HepG2 Assay for human Bone Morphogenetic Protein (BMP) Response Element (BRE) (AID 2282933); conditions: HepG2 BMP response element reporter, Attagene transcription factor profiling; actives raise or lower the signal
Method in brief: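 A HepG2 multiplex reporter system measured inducible reporter mRNA 24 h post-dosing. Detection: RT-PCR, 6-FAM primer extension, HpaI digestion, capillary electrophoresis. Activity fitted bidirectionally relative to DMSO.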

[3] = biological target: Retinoic acid receptor alpha (Homo sapiens) (UniProt P10276); assay: ATG_DR5_RAR_CIS: Attagene CIS-FACTORIAL HepG2 Assay for human Retinoic Acid Receptor Alpha (RARE), DR5 submotif (AID 2282934); conditions: HepG2 Attagene cis-factorial RARE DR5 reporter, mRNA; actives raise or lower the signal;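 on AC50: reporter responds to endogenous RAR alpha beta and gamma in HepG2 not RARA alone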
Sequence of Retinoic acid receptor alpha (Homo sapiens) (P10276 whole entry, looked up): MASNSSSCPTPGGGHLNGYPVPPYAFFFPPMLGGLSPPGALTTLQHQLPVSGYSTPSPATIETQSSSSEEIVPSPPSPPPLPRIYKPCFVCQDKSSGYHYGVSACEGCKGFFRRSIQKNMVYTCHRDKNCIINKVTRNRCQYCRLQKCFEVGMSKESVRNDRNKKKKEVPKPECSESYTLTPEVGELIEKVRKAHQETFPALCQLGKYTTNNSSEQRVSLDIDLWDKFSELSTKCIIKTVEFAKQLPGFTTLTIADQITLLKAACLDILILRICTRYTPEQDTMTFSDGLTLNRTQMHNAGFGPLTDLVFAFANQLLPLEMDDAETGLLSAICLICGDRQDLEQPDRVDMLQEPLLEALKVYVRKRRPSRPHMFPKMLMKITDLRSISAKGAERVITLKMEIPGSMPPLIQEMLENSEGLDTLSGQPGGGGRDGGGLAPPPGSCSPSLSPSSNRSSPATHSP
Method in brief: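 After 24 h of chemical exposure, transiently transfected HepG2 cells were lysed for total RNA; the DR5-regulated reporter transcript was quantified via RT-PCR and capillary electrophoresis, with activity fitted bidirectionally against DMSO.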

[4] = biological target: Transcription factor E2F1 (Homo sapiens) (UniProt Q01094); assay: ATG_E2F_CIS: Attagene CIS-FACTORIAL HepG2 Assay for human E2F Transcription Factor 1 (AID 2282935); conditions: HepG2 Attagene cis-reporter, E2F reporter RNA transcripts; actives raise or lower the signal
Sequence of Transcription factor E2F1 (Homo sapiens) (Q01094 whole entry, looked up): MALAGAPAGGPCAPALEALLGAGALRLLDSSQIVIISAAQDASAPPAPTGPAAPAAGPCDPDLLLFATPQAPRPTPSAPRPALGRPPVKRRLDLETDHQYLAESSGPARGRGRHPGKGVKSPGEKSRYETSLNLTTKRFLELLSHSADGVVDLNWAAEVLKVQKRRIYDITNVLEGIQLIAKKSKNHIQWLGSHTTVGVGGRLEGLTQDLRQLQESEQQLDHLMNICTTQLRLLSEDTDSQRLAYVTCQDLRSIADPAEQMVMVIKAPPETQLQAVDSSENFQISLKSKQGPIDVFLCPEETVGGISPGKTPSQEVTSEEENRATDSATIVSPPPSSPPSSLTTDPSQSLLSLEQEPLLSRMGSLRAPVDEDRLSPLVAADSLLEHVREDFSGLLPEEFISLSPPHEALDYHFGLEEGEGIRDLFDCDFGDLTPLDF
Method in brief: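 Liver-derived HepG2 cells expressing transfected promoter-driven reporter units received test chemical for 24 hours. Signal gains or losses were fitted bidirectionally against DMSO.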

[5] = ATG_E_Box_CIS: Attagene CIS-FACTORIAL HepG2 Assay for human Enhancer Box (E-box) (AID 2282936); conditions: HepG2 E-box cis-reporter transcription, actives raise or lower the signal
Method in brief: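 In this cell-based setup, HepG2 cells bearing transfected promoter-driven reporter units were exposed to chemicals for 24 h; reporter transcripts were amplified, 6-FAM-labelled, cut with HpaI and sized by capillary electrophoresis.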

[6] = ATG_M_61_CIS: Attagene CIS-FACTORIAL HepG2 Assay for M61 Transcription Factor (Internal Marker) (AID 2282937); conditions: HepG2 Attagene CIS-FACTORIAL M61 internal marker reporter; actives raise or lower the signal
Method in brief: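 Readout is reporter mRNA by RT-PCR, fluorescent primer extension and capillary electrophoresis, with gain or loss fitted relative to DMSO. Transfected HepG2 cells carrying endogenous-TF-driven cis reporters were exposed to chemicals for 24 hours.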

[7] = ATG_EGR_CIS: Attagene CIS-FACTORIAL HepG2 Assay for human Early Growth Response 1 (EGR1) (AID 2282938); conditions: HepG2 Attagene CIS-FACTORIAL EGR reporter mRNA; actives raise or lower the signal
Method in brief: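 After 24 h compound exposure, RNA from reporter-transfected HepG2 cells was reverse-transcribed, PCR-amplified, fluorescently labelled and resolved by capillary electrophoresis. EGR1 reporter transcript changes, up or down, were fitted against DMSO, reflecting endogenous transcription-factor activity.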

[8] = ATG_M_19_CIS: Attagene CIS-FACTORIAL HepG2 Assay for M19 Transcription Factor (Internal Marker) (AID 2282939); conditions: HepG2 Attagene CIS-FACTORIAL M19 internal marker reporter; actives raise or lower the signal
Method in brief: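 Chemical-treated HepG2 (24 h) with MRTU constructs; reporter transcripts detected by fluorescent RT-PCR fragment analysis on capillary electrophoresis. Internal background marker, DMSO as baseline.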

[9] = ATG_ERE_CIS: Attagene CIS-FACTORIAL HepG2 Assay for Estrogen Response Element (ERE) (AID 2282940); conditions: HepG2 ERE cis-reporter, Attagene RNA transcript; actives raise or lower the signal
Method in brief: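 Human liver cells (HepG2) bearing transiently transfected, promoter-regulated reporter units were exposed 24 h. Reporter mRNA induction was detected by capillary electrophoresis of labelled RT-PCR products and fitted bidirectionally to DMSO.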

[10] = ATG_Ets_CIS: Attagene CIS-FACTORIAL HepG2 Assay for human Erythroblast Transformation Specific (ETS) (AID 2282941); conditions: HepG2 ETS cis-reporter transcription, actives raise or lower the signal
Method in brief: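 Multiplexed reporter transcript profiling: HepG2, 24 h treatment, total RNA to cDNA, PCR, 6-FAM labelling, HpaI cut, capillary electrophoresis. Gain- or loss-of-signal fitted against DMSO.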

[11] = biological target: Hepatocyte nuclear factor 3-beta (Homo sapiens) (UniProt Q9Y261); assay: ATG_FoxA2_CIS: Attagene CIS-FACTORIAL HepG2 Assay for human Forkhead box A2 (FOXA2) (AID 2282942); conditions: HepG2 cis-reporter transcription factor activity, 24 h; actives raise or lower the signal
Sequence of Hepatocyte nuclear factor 3-beta (Homo sapiens) (Q9Y261 whole entry, looked up): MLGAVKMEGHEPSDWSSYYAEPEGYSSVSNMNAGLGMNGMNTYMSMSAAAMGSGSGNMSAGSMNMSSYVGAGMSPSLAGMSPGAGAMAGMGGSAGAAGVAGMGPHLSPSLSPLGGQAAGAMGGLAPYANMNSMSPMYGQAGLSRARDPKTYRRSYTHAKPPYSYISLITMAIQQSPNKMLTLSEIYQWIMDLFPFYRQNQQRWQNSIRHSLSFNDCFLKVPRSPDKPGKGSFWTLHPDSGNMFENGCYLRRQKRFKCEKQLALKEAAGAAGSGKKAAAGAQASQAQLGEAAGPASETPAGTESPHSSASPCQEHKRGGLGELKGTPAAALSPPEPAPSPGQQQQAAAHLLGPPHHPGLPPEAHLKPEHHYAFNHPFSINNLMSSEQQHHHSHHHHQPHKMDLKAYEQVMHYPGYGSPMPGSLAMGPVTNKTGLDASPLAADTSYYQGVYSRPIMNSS
Method in brief: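 Endogenous transcription factor activity is captured via cis-element-driven reporter transcripts in transfected HepG2. Total RNA taken at 24 h post-dosing; labelled RT-PCR products resolved by capillary electrophoresis. Gain or loss fitted versus DMSO.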

[12] = ATG_FoxO_CIS: Attagene CIS-FACTORIAL HepG2 Assay for human Forkhead box O (FoxO) (AID 2282943); conditions: HepG2 Attagene cis-reporter, FoxO element, mRNA; actives raise or lower the signal
Method in brief: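 Transfected HepG2 reporter cells exposed to test chemical for 24 h; reporter RNA measured by reverse transcription, PCR and fluorescent capillary electrophoresis; curves fitted for increases and decreases against DMSO.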

[13] = ATG_GATA_CIS: Attagene CIS-FACTORIAL HepG2 Assay for human GATA Binding Protein (AID 2282944); conditions: HepG2 GATA cis-element reporter, Attagene multiplex mRNA; actives raise or lower the signal
Method in brief: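 Transfected cis-reporter HepG2 cells were treated with chemicals for 24 hours. Total RNA was then converted to cDNA, amplified with reporter-specific primers and analysed by fluorescent capillary electrophoresis, using DMSO-treated wells as baseline.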

[14] = ATG_GLI_CIS: Attagene CIS-FACTORIAL HepG2 Assay for human Zinc Finger Protein GLI1 (AID 2282945); conditions: HepG2, Attagene cis-factorial reporter mRNA, GLI element; actives raise or lower the signal
Method in brief: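 Transiently transfected HepG2 cells report endogenous transcription factor activity via cis-element-driven reporter units. After 24 h compound exposure, reporter mRNA was measured by RT-PCR with capillary electrophoresis; bidirectional fitting against DMSO baseline.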

[15] = biological target: Bile acid receptor (Homo sapiens) (UniProt Q96RI1); assay: ATG_IR1_CIS: Attagene CIS-FACTORIAL HepG2 Assay for human Nuclear Receptor Subfamily 1 Group H Member 4 (NR1H4), IR1 submotif (AID 2282946); conditions: IR1 reporter transcription, actives raise or lower the signal
Sequence of Bile acid receptor (Homo sapiens) (Q96RI1 whole entry, looked up): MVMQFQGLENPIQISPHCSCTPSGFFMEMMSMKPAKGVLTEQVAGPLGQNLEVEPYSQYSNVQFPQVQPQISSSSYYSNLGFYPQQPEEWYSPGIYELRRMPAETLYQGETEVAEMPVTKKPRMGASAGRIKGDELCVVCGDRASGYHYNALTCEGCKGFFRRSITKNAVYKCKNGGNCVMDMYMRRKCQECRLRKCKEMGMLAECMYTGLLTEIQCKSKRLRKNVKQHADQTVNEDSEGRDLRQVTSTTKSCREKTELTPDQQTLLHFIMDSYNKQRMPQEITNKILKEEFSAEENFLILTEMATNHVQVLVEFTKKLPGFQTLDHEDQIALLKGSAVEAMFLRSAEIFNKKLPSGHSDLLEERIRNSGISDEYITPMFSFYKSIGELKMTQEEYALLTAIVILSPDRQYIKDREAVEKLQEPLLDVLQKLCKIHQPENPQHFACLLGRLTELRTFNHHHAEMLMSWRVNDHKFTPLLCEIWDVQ
Method in brief: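 Fluorescence of capillary-separated, HpaI-digested RT-PCR reporter products gave IR1-element mRNA induction in HepG2 cells 24 h after dosing. Endogenous transcription factors drove the cis-regulated reporters; activity was fitted bidirectionally against DMSO.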

[16] = ATG_GRE_CIS: Attagene CIS-FACTORIAL HepG2 Assay for human Glucocorticoid Response Elements (GRE) (AID 2282947); conditions: HepG2 GRE cis-reporter, Attagene multiplex mRNA; actives raise or lower the signal
Method in brief: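 Fluorescence intensity of reporter-specific cDNA fragments, separated by capillary electrophoresis, provides the signal. Constructs carry cis-regulating promoters in transiently transfected HepG2 liver cells; 24 h incubation; fitting is bidirectional against DMSO.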

[17] = ATG_ISRE_CIS: Attagene CIS-FACTORIAL HepG2 Assay for human Interferon Regulatory Factor 1 (IRF1) binding to an Interferon-Stimulated Response Element (ISRE) (AID 2282948); conditions: HepG2 ISRE cis-reporter (Attagene), mRNA transcription readout; actives raise or lower the signal
Method in brief: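 Signal reflects induction or loss of ISRE-linked reporter mRNA in transiently transfected HepG2 cells after a 24 h treatment, detected by fluorescent RT-PCR fragments on capillary electrophoresis and normalised to DMSO.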

[18] = ATG_M_32_CIS: Attagene CIS-FACTORIAL HepG2 Assay for M32 Transcription Factor (Internal Marker) (AID 2282949); conditions: HepG2 Attagene cis-factorial M32 reporter, mRNA; actives raise or lower the signal;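 further: background control marker of the multiplexed CIS panel rather than a real target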
Method in brief: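 HepG2 transfectants (cis-regulated reporter transcription units) dosed 24 h. Reporter mRNA by RT-PCR plus CE, analysed as gain or loss relative to DMSO.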

[19] = ATG_M_06_CIS: Attagene CIS-FACTORIAL HepG2 Assay for M06 Transcription Factor (Internal Marker) (AID 2282950); conditions: HepG2 Attagene CIS-FACTORIAL M06 internal marker reporter; actives raise or lower the signal
Method in brief: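 Cells (HepG2, transiently carrying cis-driven reporter units) receive chemical for 24 h before RNA isolation. Reporter cDNA is PCR-amplified, FAM-labelled by primer extension, HpaI-digested and sized on a capillary analyser.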

[20] = ATG_AP_2_CIS: Attagene CIS-FACTORIAL HepG2 Assay for human Activator Protein 2 (AP-2) (AID 2282932); conditions: HepG2 AP-2 cis-reporter, Attagene transcription factor profiling; actives raise or lower the signal
Method in brief: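 Liver-derived HepG2 line, cis-reporter system measuring endogenous factors; 24 h dosing; reporter mRNA detected by fluorescent RT-PCR and capillary electrophoresis.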

Measured: AC50

N#CCc1ccc(Cl)cc1
inactive: [1] | [2] | [3] | [4] | [5] | [6] | [7] | [8] | [9] | [10] | [11] | [12] | [13] | [14] | [15] | [16] | [17] | [18] | [19]

CCC(=O)C(CC(C)N(C)C)(c1ccccc1)c1ccccc1 (centres undefined)
active: [5] 48.8 µM
inactive: [1] | [2] | [3] | [4] | [6] | [7] | [9] | [10] | [11] | [12] | [13] | [14] | [15] | [16] | [17] | [18] | [19]

COc1cc(-c2ccc(N)c(OC)c2)ccc1N
active: [3] 2.98 µM and 19.8 µM | [5] 43.2 µM | [7] 27.9 µM | [10] 100 µM | [17] 53.6 µM
inactive: [1] | [2] | [4] | [5] | [6] | [7] | [8] | [10] | [11] | [12] | [13] | [14] | [17] | [18] | [19]

CCOP(=S)(OCC)Oc1nc(Cl)c(Cl)cc1Cl
inactive: [5] | [6] | [7] | [8] | [10] | [11] | [12] | [13] | [16] | [18] | [19]
active: [1] 46.2 µM | [2] 65.5 µM | [4] 48.6 µM | [9] 27.5 µM | [14] 71.9 µM | [15] 26.4 µM | [17] 27.2 µM

Oc1ccc(-c2ccccc2)cc1
active: [3] 154 µM | [5] 169 µM | [7] 68.5 µM | [9] 2.15 µM | [17] 179 µM
inactive: [1] | [2] | [4] | [6] | [8] | [10] | [11] | [12] | [13] | [14] | [15] | [16] | [18] | [19]

CC(=[OH+])/C=C(/C)[O-].CC(=[OH+])/C=C(/C)[O-].CC(=[OH+])/C=C(/C)[O-].[Fe]
inactive: [20] | [2] | [4] | [5] | [6] | [7] | [9] | [10] | [11] | [12] | [13] | [14] | [15] | [16] | [17] | [18] | [19]

Nc1ccc(Cl)cc1C(=O)c1ccccc1
inactive: [20] | [2] | [4] | [5] | [6] | [9] | [10] | [11] | [12] | [13] | [14] | [15] | [16] | [17] | [18] | [19]
active: [7] 26.3 µM

CCC(C)c1cccc(C(C)CC)c1O (centres undefined)
inactive: [20] | [2] | [3] | [4] | [5] | [6] | [7] | [8] | [9] | [10] | [11] | [12] | [13] | [14] | [15] | [17] | [18] | [19]

CC(C)CCCCCCOC(=O)c1ccccc1C(=O)OCCCCCCC(C)C
inactive: [20] | [2] | [4] | [5] | [6] | [7] | [8] | [9] | [10] | [11] | [12] | [13] | [14] | [15] | [16] | [17] | [18] | [19]
